Z-score data for 61 compounds are collected here from PubChem BioAssay AID1628 (Sanford-Burnham Center for Chemical Genomics, 2009).

Hit rate of the full screen: of about 190,000 compounds, about 930 (0.49%) were called active. The list shows a part of the results. Potency and affinity values are given separately. Unmarked numbers belong to inactive results.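 Rule for the calls: active = z-score of insulin promoter reporter brightness in nuclei below -3 at 5 µM, with at least 500 cells counted; inconclusive = wells with under 500 cells, flagged as toxic or sparse; inactive = the rest.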

The nature of the assay: insulin promoter down-regulators in MIN6 cells, imaging, high-content screening, mouse beta cells (AID 1628). As to conditions: MIN6 insulin promoter GFP reporter, at 5 µM, active compounds read low.
For the compound `Cc1noc(C)c1S(=O)(=O)N1CCC(C(=O)N2CCN(C3CCCC3)CC2)CC1`, the z-score is 3.05.
The same measure for `CCOc1ccc(N2CC(C(=O)NCc3ccc(F)cc3)CC2=O)cc1` (stereo unspecified): -5.37 (active).
The same measure for `CCCc1cc(-n2ccnc2)n2c(nc3ccccc32)c1C#N`: 5.52; for `CCc1nnc(NC(=O)CCC(=O)NCc2ccccc2OC)s1`: 4.05; for `C/C(=N/O)c1ccccn1`: 0.09.
To `NC(=O)c1c[nH]c2ccccc12` belongs -0.45.
Consider `O=C(/C=C/c1ccc2ccccc2n1)c1cc(Br)ccc1O`, for which the z-score is 4.36.
As for `Cc1cc(OCC(=O)NCc2cccnc2)ccc1[N+](=O)[O-]`, the z-score was -4.17 (active).
To `CC1=C/C(=C\C=C(C#N)C#N)N(C)c2ccccc21` belongs 4.05.
As for `N#C/C(C(=O)c1ccccc1)=C1/SC=C(N)N1c1ccccc1`, the z-score was 5.96.
To `CCOc1ccccc1OCCCCCc1c(C)n[nH]c1C` belongs -3.04 (active).
The same measure for `CCC(c1nnnn1CCc1ccccc1)N(Cc1ccco1)Cc1cc2cccc(C)c2[nH]c1=O` (stereo unspecified): -3.08 (active); for `CC1CC(C)(C)Nc2ccc(N=O)cc21` (stereo unspecified): 4.12.
For `CC1CCc2nc3ccccc3c(C(=O)OCC(=O)N3CCc4ccccc43)c2C1` (stereo unspecified), the z-score is -7.27 (active).
To `CC(=O)c1ccc2cccc3c2c1N=CN3C` belongs 3.38; to `CN1CCN(C(=O)/C(=C\c2cccs2)NC(=O)c2cccs2)CC1`, 6.06.
In the case of `CN1/C(=C\C=C2/C(=O)Oc3ccccc3C2=O)C(C)(C)c2ccccc21`, the z-score is 8.51.
The same measure for `COC(=O)c1ccc(N2C(=O)CC(Sc3n[nH]c(C)n3)C2=O)cc1` (stereo unspecified): 1.02; for `Clc1ccc2oc(-c3cccnc3NCc3ccccc3)nc2c1`: -3.89 (active).
To `O=C(CCn1cccc1)Nc1ccc(OC(F)(F)F)cc1` belongs 2.14.
To `Cc1ccc(N2C(=O)c3cccc4c(N5CCN(C)CC5)ccc(c34)C2=O)c2cccnc12` belongs 5.89.
Turning to `OCCC1CN(Cc2cccn2-c2ncccn2)CCN1CCc1ccccc1` (stereo unspecified), the z-score was -3.43 (active).
On to `CC(OC(=O)c1ccc(S(=O)(=O)NCc2ccco2)cc1)C(=O)Nc1ncc(Cl)cc1Cl` (stereo unspecified), for which the z-score was -5.26 (active).
The same measure for `CCCCN1C(=O)/C(=C/C=C2\N(C)c3ccccc3C2(C)C)SC1=S`: 10.9; for `O=C(OCCN1C(=O)c2cccc3c(N4CCOCC4)ccc(c23)C1=O)c1ccc(Cl)cc1Cl`: 3.13.
The same measure for `COc1cc2c(cc1NC(=O)CN1CCN(S(=O)(=O)c3ccccc3F)CC1)oc1ccccc12`: 3.63; for `COc1ccc2nc3ccccc3nc2c1`: -1.09.
The same measure for `COC(=O)c1[nH]c2cccc(Cl)c2c1NC(=O)CN(C)C1CCCCC1`: 3.5; for `CS(=O)(=O)N1CCc2cc(-c3csc(NC(=O)Cc4cccs4)n3)ccc21`: -3.24 (active).
With `CCn1cc(C(=O)O)c(=O)c2cnc(N3CCN(C(=S)Nc4ccc(F)cc4)CC3)nc21`, the z-score is -3.18 (active).
The same measure for `CCCc1nc2ccc(NC(C)=O)cc2c(=O)n1Cc1ccc(Cl)cc1`: 3.64; for `CCCNC(=O)Cn1c(-c2ccc(F)cc2)cc(C(=O)OCC)c1C`: 0.89.
To `Cc1cc(Cl)ccc1OCC(=O)OCC(=O)Nc1ccc(F)c([N+](=O)[O-])c1` belongs -5.99 (active); to `COc1cc(/C=N/N=C(\N)c2nonc2N)cc(OC)c1OC`, 3.59; to `CN(C)c1ccc(/C=C2\C(=N)N3C(=NC2=O)Sc2cc(S(C)(=O)=O)ccc23)cc1`, 3.93.
To `COCCN(CCOC)Cc1c(C)[nH]c2c(C)c(C)ccc2c1=O` belongs 0.72; to `CC(=O)Nc1sc(/C(C#N)=C/c2ccc(Cl)c(Cl)c2)nc1-c1ccc(C)cc1`, 17.4.
Regarding `Cc1nn(-c2ccccc2)c(N2CCCC2)c1/C=N/n1cnc2scc(-c3ccccc3)c2c1=O`, the z-score is -3.26 (active).
The same measure for `O=[N+]([O-])c1ccc(N/N=C/c2ccc[nH]2)cc1`: 12.9; for `COc1cc(NC(=O)c2ccccc2)c(OC)cc1NC(=O)CN1CCOCC1`: -3.01 (active).
With `CC1=NNC(=O)C1CCC(=O)N/N=C/c1ccc(C)cc1` (stereo unspecified), the z-score was 3.3.
As to `CC(C)CCn1c(CN(C)Cc2ccccc2)nc2c1c(=O)n(C)c(=O)n2C`, the z-score was -5.09 (active).
The same measure for `COCCCNc1c2c3c(cccc3[nH]c1=O)C(=O)c1ccccc1-2`: 13.6.
To `Cn1c(N)cc(=O)n(Cc2ccccc2)c1=O` belongs -5.18 (active); to `CCN(CC)S(=O)(=O)c1ccc2oc(C(=O)NCc3ccc(F)cc3)c(C)c2c1`, -4.31 (active); to `COc1ccc(OC)c(C2=NOC(C(=O)NCC3CCCO3)C2)c1` (stereo unspecified), 3.67.
To `C=CCN1C(=O)C(O)(CC(=O)c2ccc(OC)cc2OC)c2cc(Br)ccc21` (stereo unspecified) belongs -4.05 (active); to `N#Cc1nc(N2CCOCC2)nc(N2CCOCC2)n1`, 3.26; to `COc1cc2c(cc1OC)C(C)=NCC2`, 0.45.
On to `O=C(N=C1SCC(=O)N1c1ccccc1Cl)c1ccccc1`, for which the z-score is 5.04.
To `CCOc1ccc2nc(C)cc(Nc3cccc([N+](=O)[O-])c3)c2c1` belongs -3.35 (active); to `Cc1ccc(S(=O)(=O)c2cccc(S(=O)(=O)N3CCCC3)c2)cc1S(=O)(=O)N1CCCC1`, 3.05; to `CCOC(=O)c1c(-c2ccc(C)cc2)csc1NC(=O)/C(C#N)=C/c1ccc(O)c(OC)c1`, 8.18.
For `Cc1cc(N2CCOCC2)nc2ccc(NC(=S)N3CCCCC3C)cc12` (stereo unspecified), the z-score was 1.7.
The same measure for `Cc1nc2ccccn2c1C(=O)NCc1ccc2c(c1)OCO2`: -5.57 (active).
The same measure for `O=C(CSc1ccc2nnc(CCNC(=O)c3ccccc3)n2n1)Nc1ccccc1`: 2.32; for `CCC(=O)N1CCN(c2ccccc2NC(=O)COc2cc(C)ccc2C(C)C)CC1`: -3.26 (active); for `Cc1ccc(CN=Cc2[nH]c3ccc(Br)c(Cl)c3c2O)cc1`: 9.43.
To `CCOC(=O)c1nnn(-c2nonc2N)c1CN1CCCCCC1` belongs 0.52.
Consider `Cc1nn(C)c(C)c1NC(=O)CSc1nnc(C)n1-c1ccccc1`, for which the z-score was 0.56.
To `CCN1CC=C2C(C#N)=C(N)C(C#N)(C#N)[C@H](c3cccc(OC)c3OC)[C@H]2C1` belongs 11.6.
